# Test results published in PubChem BioAssay AID651784 (National Center for Advancing Translational Sciences (NCATS), 2012).
# Results filed as inconclusive are left out. Active and inactive are the calls of the source. The call rests on the fitted dose curve; in most records, active means well fitted inhibition curve with a large enough effect; inconclusive means small, poorly fitted or top-dose-only effect; inactive means no such curve, though single readings can be large or run the other way.
# Assay: Acumen qHTS Assay for Inhibitors of the mTORC1 Signaling Pathway in MEF (Tsc2-/-, p53-/-) Cells: Hit Validation;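 further: phospho-rpS6 Ser235/236 immunofluorescence normalized to propidium iodide cell count; nearly all actives have a fitted effect of over 65% in size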;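 on activity change, negative = inhibition: cells exposed to compound for 24 hours; plate controls were DMSO for no effect and 7.5 nM rapamycin control for full effect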
# Conditions: Acumen imaging; activity change, negative = inhibition: at 37.3 µM (top of the series)
# Potency means the concentration at half of the fitted maximal effect.
Structure (SMILES),"activity change, negative = inhibition [%]",Potency
O=C(Cn1c(=O)c2ccccc2n(CC(=O)Nc2ccc(Cl)cc2)c1=O)NCCc1ccccc1,0.576,
COc1cccc(-n2c(-c3ccc(C)cc3)cc3c2CC(C)(C)CC3=O)c1,-34.9,
CC1C(=O)N2CCCc3cc(S(=O)(=O)Nc4ccc(Br)cc4F)cc1c32 (stereo unspecified),,4.65 µM (active)
CCOc1cc(CNc2ccc(O)cc2)cc(Cl)c1OCc1ccccc1,-9.52,
COc1cc(NC(=O)CSc2ccc(-c3ccccn3)nn2)cc(OC)c1,-6.23,
COc1ccc(CNC(=O)c2cc(-c3ccc(OC)c(OC)c3)nc3n[nH]c(-c4ccc(C)cc4)c23)cc1,-124,
COc1cc(OC)cc(C(=O)NCCc2csc(-c3cccc(C)c3)n2)c1,-7.07,
Cc1ccc(S(=O)(=O)c2nc(-c3cccs3)oc2SCC(=O)Nc2cc(C)cc(C)c2)cc1,-132,
Cc1nn(CCCC(=O)NCc2ccccc2)c(=O)c2c1sc1ccccc12,13.7,
CCOc1ccc(CC(=O)NC2CC(=O)N(c3ccc4c(c3)OCCO4)C2)cc1 (stereo unspecified),-2.04,
Cc1ccc(-c2nn(C)c(=O)c3ccccc23)cc1S(=O)(=O)NCCCN(C)C,5.39,
CC1=C(C(=O)OC2CCCC2)C(c2ccccc2Cl)CC(=O)N1 (stereo unspecified),-10.6,
CC(C)S(=O)(=O)c1oc(-c2ccc(F)cc2)nc1S(=O)(=O)c1ccc(F)cc1,-95,
COc1ccc(Cn2c(C(=O)O)c(CNCc3ccc(SC)cc3)c3ccc(OC)cc32)cc1,-12.2,
CCCN1C(=O)C(Cc2nc3ccccc3c(=O)n2CC)c2cc(Br)ccc21 (stereo unspecified),4.78,
CCN1CCOC(=O)C1CC(=O)Nc1ccc(Br)cc1 (stereo unspecified),-3.02,
